Potency and viability (% of DMSO) data for five molecules are collected here from PubChem BioAssay (NCATS).

The nature of experiment [1]: Quantitative High-Throughput drug screen in 47 multiple myeloma cell lines against the NCATS MIPE library collection: Karpas620_DSMZ cell viability assay (AID 1918959). Further: nearly all actives have a fitted effect of over 30% in size. The method in brief: (§1)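 CellTiter-Glo luminescence (ATP) after 48 h compound exposure, 37C/5% CO2; 500 cells/well; MIPE 4.0 approved/investigational drugs pinned in; DMSO = 100%, media only = 0% viability.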

Experiment [2] in a line: Quantitative High-Throughput drug screen in 47 multiple myeloma cell lines against the NCATS MIPE library collection: KMM1_JCRB cell viability assay (AID 1918960). Further: nearly all actives have a fitted effect of over 30% in size. The method in brief: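 Here, 48 h treatment with MIPE 4.0 agents at 37 °C preceded an ATP luminescence read. Plating density was 500 cells per well.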
A short description of experiment [3]: Quantitative High-Throughput drug screen in 47 multiple myeloma cell lines against the NCATS MIPE library collection: Karpas417_ECACC cell viability assay (AID 1918961). Conditions: Karpas417 myeloma viability, CellTiter-Glo ATP luminescence, 48 h; viability (% of DMSO): at 45.8 µM (top of the series). The method in brief: (§2)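 Myeloma cells (500 per well) were exposed to MIPE 4.0 compounds by pin transfer and incubated 48 hours at 37C, 5% CO2. Viability was read as ATP by CellTiter-Glo luminescence, normalised to DMSO (100%) and media-only (0%) wells.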
(In general: ATP-based viability assays read luminescence as a measure of living cells.)

Experiment [4] is described as follows: Quantitative High-Throughput drug screen in 47 multiple myeloma cell lines against the NCATS MIPE library collection: KHM11_PLB cell viability assay (AID 1918962). Further: nearly all actives have a fitted effect of over 35% in size. The method in brief: as §1
Experiment [5] in a line: Quantitative High-Throughput drug screen in 47 multiple myeloma cell lines against the NCATS MIPE library collection: JIM3_ECACC cell viability assay (AID 1918963; further: nearly all actives have a fitted effect of over 35% in size). The method in brief:
as §1

The nature of experiment [6]: Quantitative High-Throughput drug screen in 47 multiple myeloma cell lines against the NCATS MIPE library collection: JIM1_ECACC cell viability assay (AID 1918964). The method in brief: (§3)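 Primary qHTS used for cherry-picking: cells at 500/well, library compounds for 48 h (37C, 5% CO2), luminescent ATP assay.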
A short description of experiment [7]: Quantitative High-Throughput drug screen in 47 multiple myeloma cell lines against the NCATS MIPE library collection: H1112_PLB cell viability assay (AID 1918967; further: nearly all actives have a fitted effect of over 30% in size). The method in brief: as §3
The nature of experiment [8]: Quantitative High-Throughput drug screen in 47 multiple myeloma cell lines against the NCATS MIPE library collection: Karpas25_ECACC cell viability assay (AID 1918968; further: nearly all actives have a fitted effect of over 35% in size). The method in brief:
as §3

Experiment [9] is described as follows: Quantitative High-Throughput drug screen in 47 multiple myeloma cell lines against the NCATS MIPE library collection: KMS27_JCRB cell viability assay (AID 1918970). Further: nearly all actives have a fitted effect of over 30% in size. Conditions: KMS27 myeloma cells, CellTiter-Glo ATP viability, 48 h; viability (% of DMSO): at 45.8 µM (top of the series). In a few lines: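 Each line is seeded at 500 cells per well and treated with library compounds for 48 hours under 37 °C, 5% CO2. CellTiter-Glo is then added for 5 min at room temperature before median relative luminescence is recorded.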

A short description of experiment [10]: Quantitative High-Throughput drug screen in 47 multiple myeloma cell lines against the NCATS MIPE library collection: KMS12BM_JCRB cell viability assay (AID 1918971). Further: nearly all actives have a fitted effect of over 35% in size. The method in brief:
(§4)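 Inhibition of cell viability is measured here. Each line was plated at 500 cells per well, treated with MIPE 4.0 drugs, kept 48 hours at 37C, then assayed for ATP content by CellTiter-Glo luminescence.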

The nature of experiment [11]: Quantitative High-Throughput drug screen in 47 multiple myeloma cell lines against the NCATS MIPE library collection: KMS20_JCRB cell viability assay (AID 1918973). Further: nearly all actives have a fitted effect of over 45% in size. The method in brief: as §3
Experiment [12] can be described thus: Quantitative High-Throughput drug screen in 47 multiple myeloma cell lines against the NCATS MIPE library collection: KMS26_JCRB cell viability assay (AID 1918975). Further: nearly all actives have a fitted effect of over 45% in size. The method in brief: as §4
Experiment [13] is described as follows: Quantitative High-Throughput drug screen in 47 multiple myeloma cell lines against the NCATS MIPE library collection: MMM1_PLB cell viability assay (AID 1918976). Further: nearly all actives have a fitted effect of over 35% in size. In a few lines: (§5)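 Myeloma cells (500/well) treated with MIPE 4.0 compounds for 48 h at 37 °C, 5% CO2. Viability read as ATP via CellTiter-Glo luminescence after 5 min at RT; DMSO-only wells = 100%, media-only = 0% viability.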

A short description of experiment [14]: Quantitative High-Throughput drug screen in 47 multiple myeloma cell lines against the NCATS MIPE library collection: MOLP8_DSMZ cell viability assay (AID 1918977). Further: nearly all actives have a fitted effect of over 45% in size. In a few lines: as §5
Experiment [15] can be described thus: Quantitative High-Throughput drug screen in 47 multiple myeloma cell lines against the NCATS MIPE library collection: NCIH929_DSMZ cell viability assay (AID 1918978). Further: nearly all actives have a fitted effect of over 35% in size. In a few lines: as §5
Experiment [16] can be described thus: Quantitative High-Throughput drug screen in 47 multiple myeloma cell lines against the NCATS MIPE library collection: OCIMY1_PLB cell viability assay (AID 1918979). Further: nearly all actives have a fitted effect of over 35% in size. The method in brief: as §5
Experiment [17] is described as follows: Quantitative High-Throughput drug screen in 47 multiple myeloma cell lines against the NCATS MIPE library collection: INA6_PLB cell viability assay (AID 1918965; further: nearly all actives have a fitted effect of over 55% in size). The method in brief: as §2
Experiment [18] is described as follows: Quantitative High-Throughput drug screen in 47 multiple myeloma cell lines against the NCATS MIPE library collection: JJN3_DSMZ cell viability assay (AID 1918966; further: nearly all actives have a fitted effect of over 50% in size). The method in brief: as §3
Experiment [19] is described as follows: Quantitative High-Throughput drug screen in 47 multiple myeloma cell lines against the NCATS MIPE library collection: KMS12PE_JCRB cell viability assay (AID 1918972). Further: nearly all actives have a fitted effect of over 30% in size. In a few lines:
as §2

Records with an inconclusive call do not appear. Activity calls are given as the source filed them. The call rests on the fitted dose curve; in most records, active means well fitted curve in the direction sought with a large enough effect; inconclusive means small, poorly fitted or top-dose-only effect, or another doubt; inactive means no such curve, though single readings can be large; an effect the other way counts as inactive or inconclusive.
Potency means the concentration at half of the fitted maximal effect.

As for `Cn1cc(CNCC2CCN(c3ncc(C(=O)NO)cn3)CC2)c2ccccc21`, the Potency was 0.105 µM (active) in [1]; 0.0418 µM (active) in [2]; 0.0166 µM (active) in experiment [3]; 0.0662 µM (active) in experiment [4]; 0.132 µM (active) in [5]; 0.0743 µM (active) in experiment [6]. The Potency in experiment [7] is 0.0332 µM (active); in experiment [8] it was 0.0118 µM (active); in experiment [9] it was 0.0166 µM (active); in [10], 0.0235 µM (active); in [11] it was 0.0296 µM (active); in experiment [12] it was 0.0166 µM (active). Moreover, the Potency in experiment [13] was 0.0418 µM (active); in experiment [14] it was 0.0132 µM (active); in experiment [15] it was 0.0209 µM (active); in experiment [16], 0.105 µM (active).
Take `NC(=NCCCCCCN=C(N)N=C(N)Nc1ccc(Cl)cc1)N=C(N)Nc1ccc(Cl)cc1`: the Potency in [1] is 18.7 µM (active); in experiment [2], 18.7 µM (active); in experiment [3], 20.9 µM (active); in experiment [4], 5.9 µM (active); in [5] it was 8.33 µM (active); in [6], 23.5 µM (active). The Potency in experiment [17] is 1.66 µM (active); in experiment [18], 3.32 µM (active); in experiment [7], 2.64 µM (active); in [8], 2.96 µM (active); in [9], 16.6 µM (active); in [10] it was 9.35 µM (active). For the same molecule, the Potency was 16.6 µM (active) in experiment [19]; 3.32 µM (active) in experiment [11]; 16.6 µM (active) in experiment [12]; 20.9 µM (active) in experiment [13]; 8.33 µM (active) in experiment [14]; 3.32 µM (active) in experiment [15]. The Potency in [16] was 11.8 µM (active).
On to `COc1cc(OC)cc(-c2ccc3ncc4ccc(=O)n(-c5ccc(N6CCNCC6)c(C(F)(F)F)c5)c4c3c2)c1`, for which the Potency in experiment [1] is 4.69 µM (active); in experiment [2], 2.96 µM (active); in experiment [3], 2.35 µM (active); in [4], 5.9 µM (active); in [5] it was 10.5 µM (active); in experiment [6], 3.72 µM (active). Moreover, the Potency in experiment [17] is 3.72 µM (active); in experiment [18], 5.9 µM (active); in experiment [7] it was 2.09 µM (active); in experiment [8], 2.96 µM (active); in experiment [10], 5.26 µM (active); in [19] it was 3.72 µM (active). Moreover, the Potency in experiment [11] was 4.18 µM (active); in experiment [14] it was 4.18 µM (active); in [15], 3.72 µM (active).
For `OCCNC1CCCc2c1[nH]c1ccc(-c3ccccc3)cc21` (stereo unspecified), the Potency in [1] is 23.5 µM (active); in experiment [2], 18.7 µM (active); in experiment [3] it was 10.5 µM (active); in experiment [4], 9.35 µM (active); in experiment [5] it was 18.7 µM (active); in [17], 7.43 µM (active). In addition, the Potency in [18] was 23.5 µM (active); in experiment [7], 20.9 µM (active); in [8], 9.35 µM (active); in [9] it was 23.5 µM (active); in experiment [10], 37.2 µM (active); in [19], 8.33 µM (active). The Potency in [11] is 5.26 µM (active); in [12] it was 20.9 µM (active); in experiment [13], 20.9 µM (active); in experiment [15], 13.2 µM (active); in experiment [16] it was 26.4 µM (active).
In the case of `c1cc(CN2CCCNCCNCCCNCC2)ccc1CN1CCCNCCNCCCNCC1`, the Potency result in [1], in experiment [2], in [4], in experiment [5], in [17] and in experiment [7] was “inactive” throughout. Also, the Potency result in [9] and in experiment [10] was “inactive” in each case. In experiment [3], the viability (% of DMSO) is 134% (active).
